The results in this text go back to PubChem BioAssay (NCATS).

Results filed as inconclusive are left out. Where a call stands in place of a potency, no number is given. The source made the active and inactive calls. Calls come from the whole dose curve; as a rule, active = well fitted inhibition curve with a large enough effect; inconclusive = small, poorly fitted or top-dose-only effect; inactive = flat fitted curve, though single readings scatter. Where a SMILES comes first, the peptide text is derived from it. [ ]: non-standard residue; d: D form. ξ: configuration not given here. ξPhe(βξ-Me) = CC(c1ccccc1)C(N)C(=O)O; GABA = NCCCC(=O)O

Phospholipid hydroperoxide glutathione peroxidase GPX4 (Homo sapiens), sequence (P36969 whole entry, looked up): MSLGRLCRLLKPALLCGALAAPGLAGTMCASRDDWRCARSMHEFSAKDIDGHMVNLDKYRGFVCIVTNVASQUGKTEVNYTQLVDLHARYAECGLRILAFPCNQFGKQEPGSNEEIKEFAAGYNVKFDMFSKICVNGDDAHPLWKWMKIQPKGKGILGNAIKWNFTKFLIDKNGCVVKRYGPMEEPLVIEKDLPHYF

This test deals with Phospholipid hydroperoxide glutathione peroxidase GPX4 (Homo sapiens) (UniProt P36969). As to the kind of experiment: Primary qHTS Assay for Inhibitors of Recombinant Selenoprotein Glutathione Peroxidase 4 (GPX4) (AID 1845192). Note: nearly all actives have a fitted effect of over 65% in size. The settings on record: recombinant GPX4, GR-coupled NADPH fluorescence, 15 min; series mostly up to 50 µM. From the text:
Assay Provider: Elias S.J. Arner MD PhD.
Department of Medical Biochemistry and Biophysics
Karolinska Institutet, Solna, Stockholm, Sweden
Selenoprotein glutathione peroxidases (GPX), like the ubiquitously expressed GPX1 and the ferroptosis modulator GPX4, enact their antioxidant activities by reducing hydroperoxides using glutathione. […] GPX1 and GPX4 inhibitors have thus shown promise as anti-cancer agents. Existing inhibitors are often promiscuous, or modulate GPX activity only indirectly, so novel direct inhibitors identified through screening against GPX1 and GPX4 could be valuable. Here, we developed optimized glutathione reductase (GR)-coupled GPX assays for the biochemical high-throughput screen (HTS) of almost 12,000 compounds with known mechanisms of action. Initial hits were triaged using a GR counter-screen, assessed for isoform specificity using a separate GPX2 assay, and were assessed for general selenocysteine-targeting activity using a thioredoxin reductase (TXNRD1) assay. With this suite of assays, we identified novel GPX1/GPX2- and GPX4-specific inhibitors and can here present a validated pipeline for future discovery research for selenoprotein-targeting agents.
SEQUENCE No. (e.g., 1, 2, 3, etc.); […] (e.g., Cells, Incubation, Reagent, etc.); VALUE; DESCRIPTION.
1; Reagent 1; 3 uL; 333.33 nM GPx4 enzyme or no enzyme control in 1536-well, black, solid Greiner assay plate.
2; Compound; 25 nL; Kalypsis pin tool (Wako USA) equipped with a 1536-well pin head.
3; Incubation; 30 min; room temperature.
4; Reagent 2; 1 uL; 500 nM GR, 5 mM GSH, 2.5 mM NADPH solution
5; Reagent 3; 1 uL; 2.5 mM CHP in 50% EtOH.
6; Detection; Fluorescence; ViewLux microplate reader, excitation 340 nm and emission 450 nm.
7; Incubation; 15 min; room temperature.
8; Detection; Fluorescence; ViewLux microplate reader, excitation 340 nm and emission 450 nm.
NOTES (numbers refer to Sequence numbers above)
1. 3 µL of 333.33 nM GPX4 and 0.016% BSA in assay buffer (50 mM Tris-HCl, 2 mM EDTA (pH 7.5), 150 mM NaCl) was added to columns 3-48 of 1536-well plates using a BioRAPTR Flying Reagent Dispenser (Let's Go Robotics (LGR), Carlsbad, CA). A no-enzyme control (0.01% BSA in TES assay buffer) was added to columns 1-2.
2. 25 nL, library and DMSO controls were added to each well with a pin tool (Kalypsys).
3. The assay plates were incubated for 30 minutes at room temperature.
4. 1 µL of master mix (500 nM glutathione reductase (GR), 5 mM reduced glutathione (GSH), 2.5 mM NADPH in assay buffer) was added.
5. 1 µL of cumene hydroperoxide (CHP) ([2.5 mM] in 50% EtOH) was then added within 5 minutes to initiate the reaction. Final concentrations were: 200 nM GPX4, 1 mM GSH, 0.5 mM CHP, 0.5 mM NADPH, 100 nM GR, 0.01% BSA.
6. Initial fluorescence readout (t=0) at 340/450 nm was measured using a ViewLux multimodal detector (PerkinElmer, Waltham, MA).
8. Endpoint fluorescence readout (t=15) at 340/450 nm was measured 15 min after room temperature incubation.
A general note: qHTS replaces the single test concentration by a dilution series.
Consider `COC(=O)CC(O)C1OC(c2ccccc2)C(O)C1O` (stereo not given), for which the Potency entry is “inactive”.
As for `CC(C)CCC(=O)CC1c2ccccc2C(=O)N1c1ccc2ccc(Cl)nc2n1` (stereo not given), the Potency result was “inactive”.
The result for `COc1cc(O)c2c(c1)C1=C[C@H](O)[C@@H](O)C[C@]1(C)OC2=O` reads “inactive”; that for `CCC1=CC2CN(C1)Cc1c([nH]c3ccccc13)[C@@](C(=O)OC)(c1cc3c(cc1OC)N(C)[C@H]1[C@@](O)(C(=O)OC)[C@H](OC(C)=O)[C@]4(CC)C=CCN5CC[C@]31[C@@H]54)C2` (stereo not given in full), “inactive”.
The result for `CC(=O)N1CCc2ccc(O)c(OC3OC(COC4OCC(O)(CO)C4O)C(O)C(O)C3O)c2C1Cc1ccc(O)cc1` (stereo not given) reads “inactive”; that for `CC1CCC2(OC1)OC1CC3C4CCC5C[C@@H](O[C@@H]6O[C@H](CO[C@@H]7OC[C@@H](O)[C@H](O)[C@H]7O)[C@H](O)[C@H](O)[C@H]6O)CC[C@]5(C)C4CC[C@]3(C)C1C2C` (stereo not given in full), “inactive”; that for `COC(=O)/C=C/C12COC(C)(C)C1C(O)C(OC(C)=O)C1(C)C2CCC2(C)C(c3ccoc3)OC(=O)C3OC321` (stereo not given), “inactive”.
In the case of `CC(=O)OC12COC1CC(O)C1(C)C(=O)C(O)C3=C(C)C(OC(=O)C(O)C(NC(=O)OC(C)(C)C)c4ccccc4)CC(O)(C(OC(=O)c4ccccc4)C21)C3(C)C` (stereo not given), the Potency result is “inactive”.
Consider `COc1cc(O)c2c(c1)C1=CC(O)C(O)CC1(C)OC2=O` (stereo not given), for which the Potency result is “inactive”.
The result for `CC(C)c1ccc(CO)cc1O[C@@H]1O[C@H](CO)[C@@H](O)[C@H](O)[C@H]1O` reads “inactive”; that for `C[C@@H]1CN(Cc2ncccn2)C[C@H]1c1nc2c(cnn2C2CCOCC2)c(=O)[nH]1`, “inactive”; that for `CC1NC(=O)CCCNC(=O)C(Cc2c[nH]c3ccccc23)NC(=O)C(C)NC(=O)C(C(C)C)NC(=O)C(C(C)c2ccccc2)NC(=O)C(C(C)C)NC1=O` (stereo not drawn) (cyclo([GABA]AV[ξPhe(βξ-Me)]VAW); configuration not given here), “inactive”.
The result for `Cc1ccc(C(=O)Nc2noc3ccccc23)cc1` reads “inactive”.
The result for `CC1CCCCN1S(=O)(=O)c1ccc(N2CCCC2=O)cc1` (stereo not given) reads “inactive”; that for `Cc1[nH]nc(C(F)(F)F)c1Cc1sc2c(c1C(=O)N1C[C@](C)(O)CO1)c(=O)n(C)c(=O)n2C(C)C`, “inactive”.
As for `OC[C@@]1(O)CO[C@@H](OC[C@H]2O[C@@H](Oc3c[nH]c4ccccc34)[C@H](O)[C@@H](O)[C@@H]2O)[C@@H]1O`, the Potency entry was “inactive”.
The result for `C[C@@H]1O[C@@H](O[C@@H]2[C@@H](O)[C@@H](O[C@]3(CO)O[C@H](CO)[C@@H](O)[C@@H]3OC(=O)/C=C/c3ccc(O)cc3)O[C@H](CO)[C@H]2OC(=O)/C=C/c2ccc(O)cc2)[C@H](O)[C@H](O)[C@H]1O[C@@H]1O[C@@H](C)[C@H](O[C@@H]2OC[C@](O)(CO)[C@H]2O)[C@@H](O)[C@H]1O` reads “inactive”; that for `O=C(O)/C=C/c1ccc(-c2ccc(O)c(C34CC5CC(CC(C5)C3)C4)c2)cc1`, “inactive”; that for `FC(F)(F)c1cc(-c2ncn(/C=C\c3nnco3)n2)cc(C(F)(F)F)c1`, “inactive”.
The result for `CC1=CC(=O)CC(C)(CO)C1(O)/C=C/C(C)O[C@@H]1O[C@H](CO)[C@@H](O)[C@H](O)[C@H]1O` (stereo not given in full) reads “inactive”; that for `CC1(C)CCCC2(C)C(C(=O)O)=CCC12` (stereo not given), “inactive”; that for `COc1c2c(c(C)c3c1C(=O)OC3)OC1(C)CC(O)C(C(C)(C)O)C(C)(CCC(=O)O)C1C2` (stereo not given), “inactive”.
For the molecule `O=C(Nc1c(-c2cccs2)nc2ccccn12)c1ccc(Cl)cc1`, the Potency result was “inactive”.
The result for `C[C@H](CCC(=O)O)[C@H]1CC[C@H]2[C@@H]3C[C@H](O)[C@@H]4C[C@H](O)CC[C@]4(C)[C@H]3CC[C@]12C` reads “inactive”; that for `COC(=O)N[C@@H](C)CNc1nccc(-c2cn(C(C)C)nc2-c2cc(Cl)cc(NS(C)(=O)=O)c2F)n1`, “inactive”.
The result for `C[C@H]1O[C@@H](O[C@H]2CC[C@@]3(C)C(CC[C@]4(C)C3CC=C3C5CC(C)(C)CC[C@]5(C(=O)O)CC[C@]34C(=O)O)C2(C)C)[C@H](O)[C@@H](O)[C@@H]1O` (stereo not given in full) reads “inactive”; that for `C/C=C/C=C/C=C/C(=O)OC1C=C(C=O)C(O)(C(=O)O)C2(C)CCCC(C)(C)C12` (stereo not given), “inactive”.
The result for `C=C(C)C(=O)OC1CC2(C)OC(=CC2=O)C(=C)CC2OC(=O)C(COC)C12` (stereo not given) reads “inactive”.
For the molecule `COCC1OC(OC(C)(C)C2CCC3(C)C=C(C4CCC5C4(C)CC(O)C4OC(C(C)(C)OC6OC(CO)C(O)C(O)C6NC(C)=O)CCC45C)CCC3O2)C(NC(C)=O)C(O)C1O` (stereo not given), the Potency entry was “inactive”.
The result for `C=C1C(=O)O[C@@H]2/C=C(\C)C(=O)/C=C/[C@](C)(O)C[C@@H](OC(=O)C(C)C)[C@@H]12` reads “inactive”.
The result for `C=C(C)C1Cc2cc(C(=O)OC3OC(CO)C(O)C(O)C3O)ccc2O1` (stereo not given) reads “inactive”; that for `NC[C@@](O)(c1ccc(Cl)cc1)c1ccc(-c2cn[nH]c2)cc1`, “inactive”; that for `COC1=CC(=O)CC(C)C12Oc1cc(OC)cc(O)c1C2=O` (stereo not given), “inactive”.
`C/C=C1\[C@H](O[C@@H]2O[C@H](CO)[C@@H](O)[C@H](O)[C@H]2O)OC=C2C(=O)OCCc3ccc(O)c(c3)Oc3ccc(cc3)CCOC(=O)C[C@H]21`: the Potency result is “inactive”.
The result for `CC1=C(COC2OC(CO)C(O)C(O)C2O)C(C(CO)C(=O)O)CC1` (stereo not given) reads “inactive”; that for `CC(C)[C@@H](CS(=O)(=O)C(C)C)N1C(=O)[C@@](C)(CC(=O)O)C[C@H](c2cccc(Cl)c2)[C@H]1c1ccc(Cl)cc1`, “inactive”; that for `COc1ccc([C@@H]2OC[C@H]3[C@@H]2CO[C@@H]3c2ccc(OC3OC(CO)C(O)C(O)C3O)c(OC)c2)cc1OC` (stereo not given in full), “inactive”.
The result for `O=C(c1cn(Cc2cncn2Cc2ccc(Br)cc2)cc1-c1cccc2ccccc12)N1CCOCC1` reads “inactive”.
The result for `O=C(Nc1ccc(S(=O)(=O)Nc2nccs2)cc1)C(c1ccccc1)c1ccccc1` reads “inactive”; that for `COc1ccc(/C=C/C(=O)O[C@@H]2[C@@H](O)[C@@H](O)[C@H](O[C@@H]3C=C(CO)[C@H]4[C@H](O[C@@H]5O[C@H](CO)[C@@H](O)[C@H](O)[C@H]5O)OC=C[C@H]43)O[C@H]2C)cc1O`, “inactive”.
